# Measurements reported in PubChem BioAssay (NCATS).
# Results filed as inconclusive are left out. Entries that show only a call come without a potency. Activity calls are given as the source filed them. The call rests on the fitted dose curve; in most records, active means well fitted inhibition curve with a large enough effect; inconclusive means small, poorly fitted or top-dose-only effect; inactive means flat fitted curve, though single readings scatter.
# Tested on: Zika virus NS2B-NS3 protease
# Assay: Primary screen GU AMC qHTS for Zika virus inhibitors (AID 1347154); further: nearly all actives have a fitted effect of over 70% in size
# Conditions: Zika NS2B-NS3 unlinked protease, AMC fluorogenic substrate; series mostly up to 54.1 µM
# Summary of the method: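 Unlinked Zika NS2B hydrophilic domain/NS3 protease domain noncovalent complex (25 nM final) in 10 mM Tris-HCl pH 8.0, 0.01% Tween 20, with AMC peptide substrate. Fluorescence (ex 340, em 450 nm) change over 15 min, room temperature; percent inhibition fitted to 4-parameter Hill equation.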
row,SMILES,Potency
1,OCCn1cc(-c2cnc3nnn(Cc4ccc5ncccc5c4)c3n2)cn1,inactive
2,Cc1ccc2c(c1)C(=O)[C@@]1(O)CCN(c3ccccc3)C1=N2,inactive
3,CC(=O)NC(C)c1ccc(Oc2ccc(OC(C)C)cc2)cc1 (centres undefined),inactive
4,CC(C)(C)OC(=O)CN(Cc1ccc(Cl)cc1)Cc1ccc([N+](=O)[O-])s1,inactive
5,Cc1cc([C@@H](C)Nc2ccccc2C(=O)O)c2nc(N3CCOCC3)cc(=O)n2c1,inactive
6,CCOC(=O)C1=C[C@@]2(CC)CCCN3CCc4c(n1c1ccccc41)[C@H]32,inactive
7,Cc1ccc(NC(=O)c2cccc(C(C)(C)C#N)c2)cc1Nc1ccc2ncn(C)c(=O)c2c1,inactive
8,CCOc1cc(C=C2C(=O)N(c3ccccc3)N=C2C)cc(Cl)c1OCC(=O)OC,inactive
9,Nc1cccc(S(=O)(=O)N2CCCN(S(=O)(=O)c3ccc4c(c3)OCCO4)CC2)c1,inactive
10,COc1ccc(C2=N[C@H](c3ccc(Cl)cc3)[C@H](c3ccc(Cl)cc3)N2C(=O)N2CCNC(=O)C2)c(OC(C)C)c1,inactive
11,N#Cc1ccc(C(c2ccc(C#N)cc2)n2cncn2)cc1,inactive
12,Cc1cccc(-c2nn(C(=S)Nc3ccccc3)cc2-c2ccnc3ccccc23)n1,inactive
13,C[C@]12CC[C@H](O)CC1=CC[C@@H]1[C@H]2CC[C@]2(C)C(c3cccnc3)=CC[C@H]12,inactive
14,Cc1c(CCOc2ccc(C(=O)O)cc2)c2cc(Cl)ccc2n1C(c1ccccc1)c1ccccc1,inactive
15,O=C1[C@H](Cc2ccc(O)cc2)N2C(=O)CCN(C(=O)NCc3ccccc3)[C@H]2CN1Cc1cccc2ccccc12,inactive
16,COc1ccc2c3n(c(=NC(=O)c4cccnc4)nc2c1OC)CCN3,inactive
17,COc1ccc([C@@H]2CC(=O)c3c(O)cc(O[C@@H]4O[C@H](CO[C@@H]5O[C@@H](C)[C@H](O)[C@@H](O)[C@@H]5O)[C@@H](O)[C@H](O)[C@@H]4O)cc3O2)cc1O,inactive

row,SMILES,Potency
1,CNC(=O)c1ccc(N2C(=S)N(c3ccc(C#N)c(C(F)(F)F)c3)C(=O)C2(C)C)cc1F,inactive
2,CCCn1c(=O)c2[nH]c(C34CC5CC3C[C@@H](C5)C4)nc2n(CCC)c1=O,inactive
3,c1ccc(-c2nn3c(c2-c2ccnc4cc(OCCN5CCOCC5)ccc24)CCC3)nc1,inactive
4,COc1ccc(CC2=NN3C([C@@H](CCc4ccccc4)[C@@H](C)O)=NC(C)C3C(=O)N2)cc1OC (some centres undefined),inactive
5,O=C(O)[C@@H](c1ccc(OCc2ccc3ccccc3n2)cc1)C1CCCC1,inactive
6,Cn1c(=O)c(F)c(Nc2ccc(I)cc2F)c2c(=O)n(C[C@@H](O)CO)cnc21,inactive
7,CCN(c1ccccc1)c1cc(NC)[n+](C)c(C)n1,inactive
8,O=S(=O)(N=Cc1c(O)ccc2ccccc12)c1cccs1,inactive
9,Cc1cc2c(F)c(Oc3ncnn4cc(OC[C@@H](C)O)c(C)c34)ccc2[nH]1,inactive
10,COc1ccc2nc(S(=O)Cc3ncc(C)c(OC)c3C)[nH]c2c1 (centres undefined),inactive
11,Cc1cc(C=c2sc3nc4ccccc4n3c2=O)c(C)n1-c1ccccc1,inactive
12,COc1cc2c(cc1OC)CN(CCc1ccc(NC(=O)c3cccc4c(=O)c5cccc(OC)c5[nH]c34)cc1)CC2,inactive
13,CC(c1cc2ccccc2s1)N(O)C(N)=O (centres undefined),inactive
14,Nc1nccc(-c2ccc3noc(-c4ccc(Cl)cc4)c3c2)n1,inactive
15,CCN(CC)CCCC(C)Nc1nc(C)cc(Nc2ccc3nc(C)cc(N)c3c2)n1 (centres undefined),inactive
16,COc1ccc(-c2c(-c3ccc(O)cc3O)n[nH]c2C)cc1,inactive
17,Fc1ccc(Cl)cc1-c1nc(Nc2ccncc2)c2nccnc2n1,inactive
